The record followed here is PubChem BioAssay (NCATS).

Assay [1] can be described thus: AP1 Signaling Pathway (AID 357; active = well fitted curve in either direction with a large enough effect, not every such curve was filed as active; also: % is scaled to controls: 0 for no effect and ±100 for the full control effect). To be noted: ME-180 AP-1-bla reporter, EGF-induced, beta-lactamase ratio, 5 h. A digest of the protocol: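 AP-1-bla ME-180 cells with beta-lactamase reporter under AP-1 response element, stimulated with EC50 EGF; compounds titrated, 5 hours at 37 degrees Celsius. CCF4 read at 460/530 nm ratio; positive and negative modulators judged by AC50.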

The target in assay [2] is Cytochrome P450 1A2 (Homo sapiens) (UniProt P05177). Nature of the assay: p450-cyp1a2 (AID 410; calls by dose curve; also: potency is read from the fitted curve at half-maximal effect;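 as to activity change, negative = inhibition: -100% = full effect of reference inhibitor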). The note with it: recombinant CYP1A2, luciferin-ME demethylation, luminescence; series mostly up to 57 µM. A digest of the protocol:
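O-Demethylation of luciferin 6' methyl ether by human CYP1A2 is monitored as luciferase luminescence. Substrate sits at Km (100uM); enzyme is 20nM. Values are scaled to 57 uM furafylline as maximal inhibition.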

Assay [3] in a line: NFAT Signaling Pathway (AID 444; active = well fitted curve in either direction with a large enough effect, not every such curve was filed as active;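 also: carbachol stimulus at about its EC50 of 1 µM final; % is scaled to controls: 0 for no effect and ±100 for the full control effect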). The note with it: Jurkat NFAT-bla M1, carbachol, beta-lactamase ratio, 5 h. The procedure, abridged:
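Jurkat cells carrying an NFAT-driven β-lactamase reporter and co-transfected muscarinic M1 receptor were treated with compound plus carbachol (1 uM final, an EC50 level) for 5 h at 37 °C. CCF4 loading followed for 1 h at RT; 460/530 nm ratio gave %activity.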

A short description of assay [4]: Stat Signaling Pathway (AID 446; active = well fitted curve in either direction with a large enough effect, not every such curve was filed as active;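 also: ME-180 cervical cancer cells given 40 pM IL-6 alongside compound; SIE-controlled beta-lactamase reporter measured as 460/530 nm FRET emission ratio; % is scaled to controls: 0 for no effect and ±100 for the full control effect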). The note with it: ME-180 (cervical carcinoma) SIE beta-lactamase reporter, IL-6 stimulated, 5 h. A digest of the protocol: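 Overnight-plated ME-180 cells bearing a STAT Inducible Element beta-lactamase reporter; 5 h co-exposure to compound and 40 pM IL-6; values normalized to 300 pM IL-6 and 125 nM JAK inhibitor controls.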
The target in assay [5] is Glucocorticoid receptor (Homo sapiens) (UniProt P04150). As to the kind of experiment: GR-GFP Redistribution (AID 450;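 active = compounds whose dose series gives a full or clear partial fitted curve of increased nuclear translocation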; also: potency is read from the fitted curve at half-maximal effect). To be noted: U2OS GR-GFP nuclear translocation, laser cytometry, 2 h.
Chain of Glucocorticoid receptor (Homo sapiens) (P04150 whole entry, looked up, the tested form may be a part): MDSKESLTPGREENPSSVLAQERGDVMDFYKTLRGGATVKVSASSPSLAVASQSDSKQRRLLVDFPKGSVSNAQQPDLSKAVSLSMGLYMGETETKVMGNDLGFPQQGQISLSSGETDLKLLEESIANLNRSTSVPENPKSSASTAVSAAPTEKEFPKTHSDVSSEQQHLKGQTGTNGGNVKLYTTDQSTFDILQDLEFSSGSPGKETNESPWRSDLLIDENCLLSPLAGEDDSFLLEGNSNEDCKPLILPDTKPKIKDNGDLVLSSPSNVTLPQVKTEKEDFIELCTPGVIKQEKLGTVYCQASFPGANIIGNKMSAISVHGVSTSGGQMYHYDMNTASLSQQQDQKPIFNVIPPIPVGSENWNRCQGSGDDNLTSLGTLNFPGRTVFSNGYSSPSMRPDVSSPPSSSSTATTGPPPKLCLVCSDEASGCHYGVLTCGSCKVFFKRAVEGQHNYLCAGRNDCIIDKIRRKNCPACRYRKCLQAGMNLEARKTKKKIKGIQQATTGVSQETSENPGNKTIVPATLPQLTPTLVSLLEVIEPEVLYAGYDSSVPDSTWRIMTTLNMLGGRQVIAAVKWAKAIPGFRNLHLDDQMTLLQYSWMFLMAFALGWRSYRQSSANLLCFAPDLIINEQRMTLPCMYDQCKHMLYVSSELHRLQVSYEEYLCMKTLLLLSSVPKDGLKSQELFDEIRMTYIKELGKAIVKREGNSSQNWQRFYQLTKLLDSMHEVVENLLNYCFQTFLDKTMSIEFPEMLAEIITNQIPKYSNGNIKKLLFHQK
Assay [6] deals with Mitogen-activated protein kinase 10 (Mus musculus) (UniProt Q61831). Nature of the assay: JNK3 AlphaScreen Assay (AID 530; active = well fitted curve in either direction with a large enough effect, not every such curve was filed as active;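 also: kinase came from lysate of stimulated human HepG2 cells; % is scaled to controls: 0 for no effect and ±100 for the full control effect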). To be noted: JNK3 lysate, c-Jun phosphorylation; series mostly up to 57.1 µM. The procedure, abridged: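 Phosphorylation of biotinylated GST-cJun(1-79) at Ser73 is measured by AlphaScreen proximity luminescence. Enzyme is JNK3 in HepG2 lysates activated with interleukin-1beta and tumor necrosis factor alpha; ATP is 10 uM final.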

The target of assay [7] is 3',5'-cyclic-AMP phosphodiesterase 4B (Homo sapiens) (UniProt Q07343). Nature of the assay: qHTS Assay for Inhibitors of PDE-IV (AID 607; active = well fitted activation curve with a large enough effect in the main read-out, with a control signal flat, not every such curve was filed as active; also: % of control where 0% means no effect). To be noted: HEK293 ACTOne CNG channel cells, membrane potential fluorescence; series mostly up to 22.9 µM. The procedure, abridged:
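Live HEK293 cells with a modified cyclic nucleotide-gated (CNG) channel report intracellular cAMP via membrane-potential dye fluorescence (ex 535/em 590 nm). Endogenous PDE-IV was targeted. Compounds were tested at up to 22.9 uM final; RO 20-1724 100 uM served as control.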

The target in assay [8] is Cytochrome P450 2C19 (Homo sapiens) (UniProt P33261). Nature of the assay: qHTS Assay for Inhibitors and Substrates of Cytochrome P450 2C19 (AID 899). Also: % is scaled to controls: 0 for no effect and ±100 for the full control effect; nearly all actives have a fitted effect of over 60% in size. To be noted: recombinant CYP2C19, luciferin-H EGE luminescence; series mostly up to 57.1 µM. A digest of the protocol:
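NADPH-dependent conversion of Luciferin-H EGE (10uM, at KM) by 5nM enzyme in 50mM KPO4, 60 min at 37C following 10 min compound preincubation. Stopped with luciferin detection buffer; luminescence read after 20 min.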

Assay [9] deals with Zika virus NS2B-NS3 protease. As to the kind of experiment: Primary screen GU AMC qHTS for Zika virus inhibitors (AID 1347154).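 Also: 0% = no-inhibitor control and -100% = no-enzyme control; nearly all actives have a fitted effect of over 70% in size.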 The note with it: Zika NS2B-NS3 unlinked protease, AMC fluorogenic substrate; series mostly up to 54.1 µM. The procedure, abridged: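 Unlinked Zika NS2B hydrophilic domain/NS3 protease domain noncovalent complex (25 nM final) in 10 mM Tris-HCl pH 8.0, 0.01% Tween 20, with AMC peptide substrate. Fluorescence (ex 340, em 450 nm) change over 15 min, room temperature; percent inhibition fitted to 4-parameter Hill equation.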

Assay [10] in a line: Primary qHTS for small molecule stabilizers of the endoplasmic reticulum resident proteome: Secreted ER Calcium Modulated Protein (SERCaMP) assay (AID 1508630). Also: % is scaled to controls: 0 for no effect and ±100 for the full control effect. The note with it: SH-SY5Y GLuc-SERCaMP (Gaussia luciferase released on ER calcium loss) secretion, thapsigargin, luminescence; series mostly up to 38.4 µM. The procedure, abridged:
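The SH-SY5Y reporter protocol was run at 3 concentrations up to 38.3 uM (primary) or 11 concentrations (follow-up): 16 h compound, 100 nM thapsigargin for 4 h, then extracellular luciferase luminescence.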

The target in assay [11] is Glucocorticoid receptor (Homo sapiens) (UniProt P04150). Nature of the assay: GR-EFC Redistribution (AID 451; calls by dose curve; also: potency is read from the fitted curve at half-maximal effect). To be noted: CHO-K1 GR-EFC translocation, beta-gal luminescence, 2 h. The procedure, abridged:
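CHO-K1 cells stably expressing nuclear-localized β-gal enzyme acceptor and GR fused C-terminally to the enzyme donor fragment; ligand-driven nuclear translocation restores β-gal by complementation. Compounds titrated up to 46 uM final, 2 h at 37 °C; luminescence read.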

Assay [12] deals with Guanine nucleotide-binding protein G(i) subunit alpha-1 (Homo sapiens) (UniProt P63096). Nature of the assay: qHTS Assay for Inhibitors of RGS12 GoLoco Motif Activity (Green Fluorophore) (AID 879).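 Also: 0% = labeled peptide with Gαi1 and full inhibition = labeled peptide alone without protein; negative values mean loss of peptide binding seen as reduced polarization.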 To be noted: Galphai1/FITC-RGS12 GoLoco peptide, fluorescence polarization; series mostly up to 57.1 µM. A digest of the protocol:
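A drop in FITC polarization marked displacement of the FITC-tagged RGS12 GoLoco peptide (10 nM) from Gαi1 (50 nM). Compounds were incubated 10 min at room temperature in Tris pH 7.5 buffer containing 150 mM NaCl, 0.1 mM GDP and 0.05% NP40; unlabeled peptide titration served as control.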

The target of assay [13] is Cytochrome P450 3A4 (Homo sapiens) (UniProt P08684). As to the kind of experiment: qHTS Assay for Activators of Cytochrome P450 3A4 (AID 885). Also: nearly all actives have a fitted effect of over 65% in size. To be noted: recombinant CYP3A4, Luciferin-PPXE luminescence, 60 min; series mostly up to 57.1 µM. The procedure, abridged:
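Using 20nM recombinant human CYP3A4 in potassium phosphate (200mM), substrate Luciferin-PPXE at 25uM, luminescent luciferin detection followed a 60-min RT NADPH reaction; data scaled to 57 uM ketoconazole.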

The target in assay [14] is Pyruvate kinase (Leishmania mexicana) (UniProt Q27686). As to the kind of experiment: qHTS Validation Assay for Inhibitors of Leishmania Mexicana Pyruvate Kinase (AID 945).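 Also: 0% = DMSO only neutral control wells.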 The note with it: purified L. mexicana pyruvate kinase, enzyme activity, E451W mutant enzyme; series mostly up to 57.5 µM. A digest of the protocol: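 Read-out: luminescence from PKLight stop/detection reagent, data normalized to DMSO. Reaction: 0.2 nM E451W LmPYK, 0.5 mM PEP, 0.1 mM ADP, pH 7.2, 1 h room temperature.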
Chain of Pyruvate kinase (Leishmania mexicana) (Q27686 2-499 E452W): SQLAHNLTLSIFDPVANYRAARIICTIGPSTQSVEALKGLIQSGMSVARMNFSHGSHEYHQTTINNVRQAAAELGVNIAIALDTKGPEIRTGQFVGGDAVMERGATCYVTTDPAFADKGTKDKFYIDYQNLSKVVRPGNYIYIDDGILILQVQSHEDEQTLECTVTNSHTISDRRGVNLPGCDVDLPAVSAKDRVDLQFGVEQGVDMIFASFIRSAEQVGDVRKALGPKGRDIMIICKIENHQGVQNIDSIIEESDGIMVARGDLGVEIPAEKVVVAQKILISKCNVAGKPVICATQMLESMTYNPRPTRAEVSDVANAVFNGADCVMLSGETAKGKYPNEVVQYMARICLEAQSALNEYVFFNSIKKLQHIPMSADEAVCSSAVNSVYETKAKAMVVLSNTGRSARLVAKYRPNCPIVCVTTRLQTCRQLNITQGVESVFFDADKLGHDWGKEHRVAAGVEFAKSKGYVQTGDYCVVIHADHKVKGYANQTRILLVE

Assay [15] deals with Alpha-galactosidase A (Homo sapiens) (UniProt P06280). As to the kind of experiment: Counterscreen for Glucocerebrosidase Inhibitors: qHTS Assay for Human alpha-Galactosidase at pH 4.5 (AID 992). Also: 0% is about no effect. To be noted: purified enzyme, fluorogenic substrate; series mostly up to 76.9 µM. A digest of the protocol: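 Each compound is preincubated briefly with 2 nM enzyme before substrate addition (80 uM); plates then sit 20 min at ambient temperature, are quenched with 1M NaOH/1M glycine, and read fluorometrically.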
Chain of Alpha-galactosidase A (Homo sapiens) (P06280 whole entry, looked up): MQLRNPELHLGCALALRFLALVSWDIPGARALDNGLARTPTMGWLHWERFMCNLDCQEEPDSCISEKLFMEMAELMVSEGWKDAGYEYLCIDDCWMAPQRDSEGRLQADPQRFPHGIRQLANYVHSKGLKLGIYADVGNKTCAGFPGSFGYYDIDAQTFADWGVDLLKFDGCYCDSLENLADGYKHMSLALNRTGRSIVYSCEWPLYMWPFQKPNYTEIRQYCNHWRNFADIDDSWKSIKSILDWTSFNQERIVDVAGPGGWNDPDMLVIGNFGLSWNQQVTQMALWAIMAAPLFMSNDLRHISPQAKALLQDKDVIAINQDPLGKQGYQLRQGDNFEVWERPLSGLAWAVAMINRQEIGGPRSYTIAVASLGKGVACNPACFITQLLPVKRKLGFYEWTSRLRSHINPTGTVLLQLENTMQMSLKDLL

In assay [16] the target is alpha-glucosidase (Oryza sativa, rice) (UniProt Q653V4). Nature of the assay: Counterscreen for Glucocerebrosidase Inhibitors: qHTS Assay for Rice alpha-Glucosidase at pH 5.0 (AID 997).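 Also: 0% = full activity with enzyme and -100% = basal without enzyme.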 To be noted: rice alpha-glucosidase enzyme activity; series mostly up to 76.9 µM. The procedure, abridged:
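Endpoint fluorogenic assay at pH 5.0: compounds (0.7 nM to 77 uM) titrated against 4 nM rice enzyme and 400 uM 4-MU-alpha-glucoside for 20 min at room temperature; NaOH/glycine stop, read ex 365/em 440 nm, Hill-fitted AC50.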

For assay [17], the target named is DNA dC->dU-editing enzyme APOBEC-3G (Homo sapiens) (UniProt Q9HC16). Nature of the assay: qHTS for inhibitors of Vif-A3G interactions: Validation (AID 588379). Also: 0% is about no effect. The note with it: Vif-A3G protein interaction assay; series mostly up to 46.1 µM. A digest of the protocol: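 Yellow fluorescence (Ex 488, Em 500-530) of Vif-coexpressing HeLa A3G-eYFP cells, scanned by Acumen cytometer, reports blocked A3G degradation. Cells plated at 700/well overnight at 37 deg C before compound addition, then a further overnight compound incubation at 37 deg C.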
Chain of DNA dC->dU-editing enzyme APOBEC-3G (Homo sapiens) (Q9HC16 whole entry, looked up): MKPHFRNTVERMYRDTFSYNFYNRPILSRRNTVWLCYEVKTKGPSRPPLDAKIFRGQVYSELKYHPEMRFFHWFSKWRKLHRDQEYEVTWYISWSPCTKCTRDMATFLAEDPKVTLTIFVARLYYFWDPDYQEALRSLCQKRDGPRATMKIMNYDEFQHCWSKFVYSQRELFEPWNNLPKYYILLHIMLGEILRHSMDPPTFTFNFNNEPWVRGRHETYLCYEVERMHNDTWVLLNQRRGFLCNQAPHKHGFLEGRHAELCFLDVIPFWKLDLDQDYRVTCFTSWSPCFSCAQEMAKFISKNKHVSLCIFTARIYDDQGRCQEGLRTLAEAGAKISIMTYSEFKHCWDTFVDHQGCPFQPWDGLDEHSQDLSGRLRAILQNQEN

In assay [18] the target is Ubiquitin carboxyl-terminal hydrolase 1 (Homo sapiens) (UniProt O94782). As to the kind of experiment: Inhibitors of USP1/UAF1: Pilot qHTS (AID 504865).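 Also: rhodamine fluorescence freed from ubiquitin-rhodamine substrate followed over time; top concentration of the series differs between compounds; % is scaled to controls: 0 for no effect and ±100 for the full control effect; nearly all actives have a fitted effect of over 35% in size.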 The note with it: purified USP1/UAF1, Ub-rhodamine cleavage fluorescence; series mostly up to 114 µM. The procedure, abridged: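 In 50mM HEPES pH 7.8 containing 0.5mM EDTA, 1mM TCEP, 0.1 mg/ml BSA and 0.01% Tween-20, 1nM USP1/UAF1 is exposed to compound for 15 min, then Ub-Rho (150nM final) is added and fluorescence is read over time.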

A number with no mark means an inactive call. Results filed as inconclusive are left out. Calls of active or inactive are those of the source. Unless noted, calls follow the shape of the dose curve; as a rule, active = well fitted curve in the direction sought with a large enough effect; inconclusive = small, poorly fitted or top-dose-only effect, or another doubt; inactive = no such curve, though single readings can be large; an effect the other way counts as inactive or inconclusive. Some results are limits rather than exact numbers.

Chain of 3',5'-cyclic-AMP phosphodiesterase 4B (Homo sapiens) (Q07343 whole entry, looked up): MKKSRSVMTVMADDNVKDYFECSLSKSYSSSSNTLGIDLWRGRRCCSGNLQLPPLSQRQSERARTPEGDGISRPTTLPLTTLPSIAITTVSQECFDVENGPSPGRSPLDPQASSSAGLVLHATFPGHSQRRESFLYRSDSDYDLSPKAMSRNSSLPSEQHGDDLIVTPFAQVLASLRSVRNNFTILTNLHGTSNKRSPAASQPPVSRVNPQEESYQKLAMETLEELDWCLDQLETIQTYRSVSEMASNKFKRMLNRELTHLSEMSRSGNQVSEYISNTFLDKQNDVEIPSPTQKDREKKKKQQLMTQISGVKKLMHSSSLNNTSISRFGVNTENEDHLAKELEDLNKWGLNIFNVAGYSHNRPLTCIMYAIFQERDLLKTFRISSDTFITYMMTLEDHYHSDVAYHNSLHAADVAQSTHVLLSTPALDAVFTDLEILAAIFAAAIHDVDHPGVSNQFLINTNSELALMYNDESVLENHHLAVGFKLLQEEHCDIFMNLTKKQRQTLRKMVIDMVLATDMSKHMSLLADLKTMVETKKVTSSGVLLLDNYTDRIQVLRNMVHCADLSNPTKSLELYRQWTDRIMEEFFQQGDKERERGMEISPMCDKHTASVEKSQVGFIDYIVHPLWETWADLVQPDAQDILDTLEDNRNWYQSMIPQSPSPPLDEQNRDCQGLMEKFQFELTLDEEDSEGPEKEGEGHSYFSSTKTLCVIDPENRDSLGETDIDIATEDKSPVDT
Chain of Cytochrome P450 1A2 (Homo sapiens) (P05177 whole entry, looked up): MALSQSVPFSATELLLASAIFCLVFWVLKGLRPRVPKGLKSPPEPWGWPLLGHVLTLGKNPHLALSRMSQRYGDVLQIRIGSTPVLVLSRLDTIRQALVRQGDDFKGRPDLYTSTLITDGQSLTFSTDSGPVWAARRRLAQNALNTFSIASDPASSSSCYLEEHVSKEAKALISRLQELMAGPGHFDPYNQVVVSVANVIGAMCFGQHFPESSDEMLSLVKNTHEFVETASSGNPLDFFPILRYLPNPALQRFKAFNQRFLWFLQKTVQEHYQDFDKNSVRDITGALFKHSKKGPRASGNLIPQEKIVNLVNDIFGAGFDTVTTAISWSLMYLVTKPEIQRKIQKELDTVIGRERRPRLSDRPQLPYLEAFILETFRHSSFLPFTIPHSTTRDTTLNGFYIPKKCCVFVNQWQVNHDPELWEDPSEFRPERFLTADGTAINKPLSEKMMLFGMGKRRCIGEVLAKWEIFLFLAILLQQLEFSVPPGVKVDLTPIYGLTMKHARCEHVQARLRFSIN
Chain of Guanine nucleotide-binding protein G(i) subunit alpha-1 (Homo sapiens) (P63096 whole entry, looked up): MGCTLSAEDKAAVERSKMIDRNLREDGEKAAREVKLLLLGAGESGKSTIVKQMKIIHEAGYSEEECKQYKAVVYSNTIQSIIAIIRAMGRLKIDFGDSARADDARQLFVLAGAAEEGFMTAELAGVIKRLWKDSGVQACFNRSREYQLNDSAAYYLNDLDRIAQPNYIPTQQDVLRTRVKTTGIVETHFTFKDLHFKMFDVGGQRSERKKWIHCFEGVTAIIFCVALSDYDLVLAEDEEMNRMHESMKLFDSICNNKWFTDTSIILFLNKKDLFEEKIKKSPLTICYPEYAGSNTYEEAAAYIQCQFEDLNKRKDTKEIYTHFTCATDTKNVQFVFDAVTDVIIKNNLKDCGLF
Chain of Cytochrome P450 2C19 (Homo sapiens) (P33261 whole entry, looked up): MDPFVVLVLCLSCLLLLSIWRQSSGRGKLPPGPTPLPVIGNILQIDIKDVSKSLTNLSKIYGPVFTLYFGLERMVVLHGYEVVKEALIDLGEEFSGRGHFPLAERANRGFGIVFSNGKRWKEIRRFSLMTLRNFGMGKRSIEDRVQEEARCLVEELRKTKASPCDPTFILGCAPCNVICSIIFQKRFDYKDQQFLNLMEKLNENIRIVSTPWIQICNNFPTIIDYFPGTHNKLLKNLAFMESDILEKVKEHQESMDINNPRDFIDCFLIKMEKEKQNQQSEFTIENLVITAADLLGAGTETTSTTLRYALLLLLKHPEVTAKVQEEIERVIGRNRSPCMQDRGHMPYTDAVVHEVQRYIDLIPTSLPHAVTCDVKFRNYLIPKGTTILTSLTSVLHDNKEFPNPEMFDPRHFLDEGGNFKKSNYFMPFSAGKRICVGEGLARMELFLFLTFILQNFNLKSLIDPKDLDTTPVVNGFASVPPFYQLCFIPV
Chain of Cytochrome P450 3A4 (Homo sapiens) (P08684 whole entry, looked up): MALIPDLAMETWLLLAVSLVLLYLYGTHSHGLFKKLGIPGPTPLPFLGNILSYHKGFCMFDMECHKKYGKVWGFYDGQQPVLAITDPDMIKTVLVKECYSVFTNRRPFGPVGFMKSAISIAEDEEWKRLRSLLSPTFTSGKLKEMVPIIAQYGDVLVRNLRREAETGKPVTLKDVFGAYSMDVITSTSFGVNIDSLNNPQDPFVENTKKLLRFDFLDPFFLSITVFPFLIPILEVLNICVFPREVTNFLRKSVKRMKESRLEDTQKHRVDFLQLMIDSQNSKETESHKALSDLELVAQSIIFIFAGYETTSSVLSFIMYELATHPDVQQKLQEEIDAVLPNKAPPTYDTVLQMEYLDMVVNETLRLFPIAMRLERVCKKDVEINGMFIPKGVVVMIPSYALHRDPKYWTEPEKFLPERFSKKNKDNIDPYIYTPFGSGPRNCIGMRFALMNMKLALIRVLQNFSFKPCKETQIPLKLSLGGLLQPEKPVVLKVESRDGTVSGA

As to `C[C@@H](C[C@H](N)C(=O)O)C(=O)O`, the activity change, negative = inhibition in [1] (at 7.69 µM (top of the series)) was -5.85%; in assay [2] it was -18.7% [at 11.4 µM]; in assay [3] (at 7.69 µM (top of the series)) it was 21.8%; in [6], -4.43% [at 11.4 µM]. The activity, negative = inhibition in [4] (at 7.69 µM (top of the series)) is 15.7%; in assay [8], 46.1% [at 11.4 µM]. Also, the Potency in [5] was over 46 µM. Besides, the Potency entry in assay [7], in [9] and in [10] was “inactive” throughout.
As for `C[N+](C)(C)CCC(=O)c1cccc2ccccc12`, the Potency in [2] was 7.94 µM (active); in [5], over 46 µM; in assay [11], over 46 µM. In assay [3] (at 38 µM (top of the series)), the activity change, negative = inhibition is 13.8% (active). Further, in [4] (at 38 µM (top of the series)), the activity, negative = inhibition is -81.5% (active). Further, the Potency entry in assay [6], in assay [7], in assay [13], in [14], in assay [9] and in assay [10] was “inactive” throughout. Also, the call in [12], in [15] and in assay [16] was inactive.
For `NCCC[C@@H](N)C(=O)O`, the activity change, negative = inhibition is -2% in assay [1] (at 7.69 µM (top of the series)) and -0.481% in [3] (at 7.69 µM (top of the series)). Moreover, the activity, negative = inhibition in assay [4] (at 7.69 µM (top of the series)) is 1.44%. The Potency result in assay [7], in assay [9] and in assay [10] was “inactive” in each case.
Take `C=CCN1CCc2cc(O)c(O)cc2[C@H](c2ccccc2)C1`: the figures for the activity change, negative = inhibition in assay [1] (at 38 µM (top of the series)) and in [3] (at 38 µM (top of the series)) were -3.34% and -18.1%, respectively. Moreover, the Potency entry in assay [2], in [6], in [7], in assay [14], in assay [17] and in [9] was “inactive” in each case. Besides, the Potency entry in assay [10] is “inactive”. Further, in assay [4] (at 38 µM (top of the series)), the activity, negative = inhibition was -21%. Moreover, the Potency in assay [5] and in assay [11] was over 46 µM in each case. Also, the result in [12], in [15] and in [16] was inactive.
In the case of `O=C(c1c(O)c2ccc(Cl)cc2[nH]c1=O)C1CC1`, the Potency in assay [2] is 0.0794 µM (active); in assay [5], over 46 µM; in [11] it was over 46 µM. In addition, the Potency entry in [6], in assay [7], in [18], in assay [17], in assay [9] and in assay [10] was “inactive” each time.
For the compound `CCCCCC#CCC#CCC#CCC#CCCCC(=O)O`, the activity change, negative = inhibition in assay [1] (at 17.2 µM (top of the series)) was -11.4%; in assay [3] (at 17.2 µM (top of the series)), -2.11%. In [5], the Potency was over 20.6 µM. Further, the Potency entry in assay [9] and in assay [10] was “inactive” in each case.
For the compound `COc1cc([C@@H]2c3cc4c(cc3C(O[C@@H]3O[C@@H]5CO[C@@H](c6cccs6)OC5[C@H](O)[C@H]3O)C3COC(=O)[C@@H]32)OCO4)cc(OC)c1O` (stereo partly specified), the Potency entry in [9] and in [10] was “inactive” in each case.
